Holding throughout (test): NCI-60 one-dose screen, 48 h (100 = growth as untreated, 0 = no growth, -100 = all killed)
One test deals with NCI-H23 lung. Particulars: 10 µM unless noted.
For a further test, the system named is NCI-H226 lung. Particulars: 10 µM unless noted.
A further test relates to NCI-H322M lung. To be noted: 10 µM unless noted.
In another test the test system is NCI-H460 lung. To be noted: 10 µM unless noted.
The subject of the next test is HOP-92 NSCLC. Particulars: 10 µM.
In a further test the test system is NCI-H522 lung. To be noted: 10 µM.
In a further test the test system is A549/ATCC NSCLC. Particulars: 10 µM unless noted.
The next test deals with 786-0 renal. Particulars: 10 µM unless noted.
The next test deals with COLO 205 colon. To be noted: 10 µM unless noted.

This is part of a sample that, as a whole, favours compounds with a hit. Of some 83,000 tested, about 20% had one in any assay.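 Single-dose data. Exposure time 48 hours. Values below 10 considered active.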 A number with no mark means an inactive call. The source made the active and inactive calls.

For the compound `O=c1oc2ccc3ccccc3c2cc1-c1ccnc2[nH]c(=S)[nH]c(=O)c12`, the growth in the test with NCI-H23 lung is 94.7%; in the test with NCI-H226 lung, 94.5%; in the test on NCI-H322M lung, 92.9%; in the test with NCI-H460 lung, 103%; in the test on HOP-92 NSCLC it was 88.3%; in the test with NCI-H522 lung it was 88%. The figures for the growth in the test on A549/ATCC NSCLC, with 786-0 renal and in the test on COLO 205 colon were 97%, 97.5% and 111%, respectively.

Turning to `C#CCCCCCCC[C@@H]1OC(=O)[C@H]([C@@H](C)CC)NC(=O)[C@@H]([C@@H](C)CC)NC(=O)CC(=O)[C@@H]1C`, the growth is 99.2% in the test on NCI-H23 lung; 86.1% in the test with NCI-H226 lung; 96.9% with NCI-H322M lung; 102% in the test with NCI-H460 lung; 77.3% in the test with HOP-92 NSCLC; 90.7% in the test with NCI-H522 lung. Also, the growth is 107% in the test on A549/ATCC NSCLC, 109% in the test with 786-0 renal and 119% with COLO 205 colon.

As to `Clc1ccc(N/N=C(\c2ccccc2)c2ccccn2)nc1`, the growth was 19.2% in the test with NCI-H23 lung; 5.46% (active) with NCI-H226 lung; 16.3% with NCI-H322M lung; 1.31% (active) in the test with NCI-H460 lung; 31.3% in the test on HOP-92 NSCLC; 1.35% (active) in the test on NCI-H522 lung. For the same compound, the growth in the test on A549/ATCC NSCLC was 3.53% (active); in the test with 786-0 renal it was 12.7%; in the test with COLO 205 colon, 15.9%.

On to `Oc1ccccc1\C=N/N=C/C=C/c1ccccc1`, for which the growth with NCI-H23 lung is 92.7%; with NCI-H226 lung, 103%; in the test with NCI-H322M lung it was 98.6%; in the test on NCI-H460 lung it was 99%; in the test on HOP-92 NSCLC it was 103%; in the test with NCI-H522 lung, 87.4%. In addition, the growth in the test on A549/ATCC NSCLC was 105%; in the test with 786-0 renal, 111%; with COLO 205 colon it was 108%.

Regarding `Nc1cc(N)c2nc(NCCc3ccc(Cl)c(Cl)c3)cnc2c1`, the growth in the test on NCI-H23 lung is 63.8%; in the test with NCI-H226 lung, 61.4%; with NCI-H322M lung, -3.74% (active); in the test on NCI-H460 lung, 71.9%; with HOP-92 NSCLC, -54.9% (active); in the test with NCI-H522 lung, 17.3%. Moreover, the growth with A549/ATCC NSCLC is 71.1%; with 786-0 renal it was 37.5%; with COLO 205 colon, 5.65% (active).

On to `O=C(CN1C(=O)NC(c2ccccc2)(c2ccccc2)C1=O)c1ccc(N2CCCC2)cc1`, for which the growth in the test with NCI-H23 lung was 72.2%; in the test with NCI-H226 lung, 90.7%; in the test with NCI-H322M lung it was 97.4%; in the test on NCI-H460 lung, 103%; in the test on HOP-92 NSCLC, 73.8%; in the test with NCI-H522 lung, 64.5%. The growth in the test on A549/ATCC NSCLC was 77.2%; in the test with 786-0 renal, 99.6%; in the test with COLO 205 colon, 103%.

For `COc1ccc(C2C3(C#N)C(N)=NC(=C(C#N)C#N)C23C#N)cc1OC` (stereo unspecified), the growth with NCI-H23 lung is 104%; in the test on NCI-H226 lung it was 109%; in the test on NCI-H322M lung, 111%; in the test with NCI-H460 lung, 119%; with HOP-92 NSCLC, 76.8%; in the test with NCI-H522 lung, 107%. Further, the figures for the growth in the test on A549/ATCC NSCLC, with 786-0 renal and with COLO 205 colon were 107%, 99.5% and 123%, respectively.

With `COC(=O)c1ccc(C(=Nc2ccc(N(C)C(=O)CN3CCN(C)CC3)cc2)c2c(O)[nH]c3ccc(C(=O)OC)cc23)cc1`, the growth in the test with NCI-H23 lung was 35.4%; with NCI-H226 lung, 33%; in the test with NCI-H322M lung, 47.3%; in the test on NCI-H460 lung, 43.7%; in the test on HOP-92 NSCLC it was 51.1%; in the test on NCI-H522 lung it was 19%. Further, the growth was 35.6% with A549/ATCC NSCLC, 36.4% in the test on 786-0 renal and 21.8% with COLO 205 colon.

Regarding `Nc1cc(N)c2nc(-c3ccccc3)c(NCCc3ccc(Cl)c(Cl)c3)nc2c1`, the growth in the test with NCI-H23 lung was -63.9% (active); in the test with NCI-H226 lung, -76.2% (active); in the test with NCI-H322M lung, -91.7% (active); with NCI-H460 lung, -10.9% (active); with HOP-92 NSCLC, -78.5% (active); in the test on NCI-H522 lung it was -72.1% (active). Moreover, the values for the growth in the test with A549/ATCC NSCLC, with 786-0 renal and in the test with COLO 205 colon were -62.8% (active), -97.9% (active) and -62.4% (active), respectively.

As for `O=C(Oc1ccccc1)c1ccccc1Cl`, the growth in the test on NCI-H23 lung is 104%; in the test on NCI-H226 lung, 106%; in the test with NCI-H322M lung, 104%; with NCI-H460 lung, 103%; with HOP-92 NSCLC it was 90.1%; in the test with NCI-H522 lung, 121%. The growth is 99.9% with A549/ATCC NSCLC, 101% with 786-0 renal and 104% with COLO 205 colon.

For the compound `CCOC(=O)c1ccc2n1CCCc1cnc(NC(C)=O)nc1-2`, the growth in the test on NCI-H23 lung was 112%; in the test on NCI-H226 lung, 82.4%; in the test on NCI-H322M lung it was 110%; with NCI-H460 lung, 112%; in the test on HOP-92 NSCLC, 82.2%; in the test on NCI-H522 lung it was 97%. Moreover, the results for the growth in the test with A549/ATCC NSCLC, in the test on 786-0 renal and with COLO 205 colon were 109%, 99.4% and 122%, respectively.

Regarding `CC1=C(C)C(=O)C(C(C)C2=C(C)C(=O)C(C)=C(C)C2=O)=C(C)C1=O`, the growth in the test on NCI-H23 lung is 84.6%; with NCI-H226 lung, 124%; in the test with NCI-H322M lung, 111%; in the test on NCI-H460 lung it was 95.9%; with HOP-92 NSCLC, 114%; with NCI-H522 lung, 91.2%. Besides, the figures for the growth in the test on A549/ATCC NSCLC, in the test on 786-0 renal and with COLO 205 colon were 102%, 88.1% and 104%, respectively.

As for `Cc1cc2c(-c3nc4ccccc4n3C)c(O)c(O)cc2c(O)c1-c1c(C)cc2c(-c3nc4ccccc4n3C)c(O)c(O)cc2c1O`, the growth in the test on NCI-H23 lung is 24.7%; in the test with NCI-H226 lung it was 68.1%; in the test on NCI-H322M lung, 73%; in the test with NCI-H460 lung it was 7.3% (active); in the test on HOP-92 NSCLC it was 52.1%; in the test with NCI-H522 lung it was 41.4%. The results for the growth in the test with A549/ATCC NSCLC, in the test on 786-0 renal and with COLO 205 colon were 26.7%, 76% and 4.14% (active), respectively.

For the compound `CC(=O)Nc1ccc(C(=O)/C=C/c2ccc(N(C)C)cc2)cc1`, the growth was 93.9% in the test on NCI-H23 lung; 96.9% with NCI-H226 lung; 106% with NCI-H322M lung; 97.6% with NCI-H460 lung; 101% with HOP-92 NSCLC; 76.6% in the test on NCI-H522 lung. Also, the growth in the test on A549/ATCC NSCLC was 93.9%; in the test with 786-0 renal it was 96.7%; with COLO 205 colon, 106%.

The values are drawn from PubChem BioAssay (NCI).
